Assay results reported in PubChem BioAssay (NCI).
About 79,000 compounds went through this panel and 15% of them were active in at least one assay; those are over-represented in the sample as a whole. Values without a mark were called inactive. Activity calls are given as the source filed them. No stated cut-off is given here; in the data, active means growth inhibition above about 70%; inactive means the rest.

Experiment: NCI Yeast Anticancer Drug Screen. Data for the rad50 strain (AID 155);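 further: 0% = growth of vehicle-only cultures of the same strain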
Conditions: S. cerevisiae rad50 strain growth inhibition; at 5.0 µM (retest, dose inferred, filed as 0.5); active compounds read high
Summary of the method: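 DNA repair mutant yeast, compound exposure, growth read-out; inhibition is taken relative to vehicle.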
O=C1C(N=Nc2ccccc2)=C(O)C2C3C=CC(C3)C12 (centres undefined) gave a growth inhibition of 2%.
CC1CCCC(C(O)(C(=O)O)C2CCCC(C)C2)C1 (centres undefined) showed a growth inhibition of 15%.
Molecule Cc1c(Cl)ccc2c1NC(=O)C2(O)CC(=O)c1ccc(Cl)cc1 (centres undefined) has a growth inhibition of 13%.
Cc1cc2c(=O)[nH]c(N)nc2nc1C gave a growth inhibition of -7%.
C=C1C(=O)O[C@@H]2C[C@@]3(C)CCC[C@H](C)C3=C[C@H]12 showed a growth inhibition of 11%.
Molecule CCC(=NCCCCCCN=C(CC)c1cc(C)cc([N+](=O)[O-])c1O)c1cc(C)cc([N+](=O)[O-])c1O.[Fe] has a growth inhibition of 10%.
Molecule CCCCN(CCCC)CC(O)c1cc(-c2ccc(Cl)cc2)nc2c(Cl)cccc12 (centres undefined) has a growth inhibition of 1%.
For COc1ccc2c(c1)CC/C(=C\c1ccc(OCCN(C)C)cc1)C2=O, the growth inhibition was 12%.
For CCOC(=O)c1cc2c(nc1NCc1ccc(OC)c(OC)c1)/C(=C/c1ccccc1)CCCC2, the growth inhibition was 38%.
For CSCS(=O)C[C@H](CO)NC(=O)/C=C/c1c(C)[nH]c(=O)[nH]c1=O (some centres undefined), the growth inhibition was 26%.
CCOC(=O)c1c(N)sc2c1CCCCC2 gave a growth inhibition of -160%.
For Cc1cc(N)c(C)c2c1[nH]c1ccc(Br)cc12, the growth inhibition was 1%.
For N=C(N)Sc1ccc([N+](=O)[O-])cc1Cl, the growth inhibition was 45%.
For COc1c(OC)c(C2(O)C(=O)N(C)c3ccccc32)c(OC)c(OC)c1C1(O)C(=O)N(C)c2ccccc21 (centres undefined), the growth inhibition was -1%.
With Fc1cccc(NC(=S)SCc2ccc(Cl)cc2)c1 the growth inhibition was 20%.
For Cc1ccc(/C=N/NS(=O)(=O)c2ccccc2)c(C)c1, the growth inhibition was -27%.
CCCCCCCCCCCCNC(=O)C[n+]1cccc(C(=O)N(C)C)c1 showed a growth inhibition of -5%.
CN(C)C(=S)/N=c1\ss/c(=N\S(=O)(=O)c2ccccc2)n1-c1ccccc1 gave a growth inhibition of 0%.
O=C(NCCCl)Nc1c2ccccc2nc2ccccc12 showed a growth inhibition of 15%.
In the case of COc1ccccc1NC(=O)/C(=C/c1ccccc1)C(C)=O, the growth inhibition is reported as -1%.
Work on Oc1[nH]c2ccccc2c1N=NC(=S)NCc1ccccn1 yielded a growth inhibition of 9%.
In the case of c1cc2c(cc1CCCCCCCCCCc1ccc3c(c1)CCC3)CCC2, the growth inhibition is reported as -4%.
For C=Cc1ccccc1C1(O)C=CC(OC)(OC)C=C1, the growth inhibition was 17%.
Molecule CN(C)CC1CCc2c(ccc3ccccc23)C1=O (centres undefined) has a growth inhibition of 8%.
Work on CCCCC(C)(C)OC(=O)Nc1ccc(Br)cc1 yielded a growth inhibition of 0%.
In the case of O=C(Nc1ccc(F)c(Cl)c1)Oc1ccc(Br)cc1Br, the growth inhibition is reported as 10%.
In the case of CCO/C=C1\N=C(C(O)(c2ccc(Cl)cc2)c2ccc(Cl)cc2)OC1=O, the growth inhibition is reported as -1%.
O=C1c2ccccc2C(O)(c2ccccc2)c2c(Cl)cccc21 (centres undefined) showed a growth inhibition of -1%.
Work on Nc1ccccc1-c1nc2c(ccc3ccccc32)[nH]1 yielded a growth inhibition of -1%.
In the case of CCCCCCCCCCCCCCNCCN, the growth inhibition is reported as 23%.
For CC(C)CCCC(C)C1CCC2C3CC=C4OC(=O)CCC4(C)C3CCC12C (centres undefined), the growth inhibition was -11%.
Work on CC(Br)C(=O)c1ccc2cc(Cl)c3ccccc3c2c1 (centres undefined) yielded a growth inhibition of -2%.
N#CSc1ccc2nc(NCO)sc2c1 gave a growth inhibition of 22%.
Work on c1ccc2c3[nH]c(c2c1)=Nc1ccc(cc1)-c1nc2ccc(cc2o1)N=c1[nH]c(c2ccccc12)=Nc1ccc2nc(oc2c1)-c1ccc(cc1)N=3 yielded a growth inhibition of 28%.
Work on CCOc1ccc2nc(NC(=O)c3c/c(=N\NC(=O)C[N+](C)(C)C)c4ccc(O)cc4o3)sc2c1 yielded a growth inhibition of 57%.
In the case of C[C@@H]1CC=C[C@@H](NC(=O)OCc2ccccc2)[C@H]1C=O, the growth inhibition is reported as -4%.
In the case of O=C(/C=C/c1cccc([N+](=O)[O-])c1)CCl, the growth inhibition is reported as 1%.
For CCC[CH2][Sn]([CH2]CCC)([O]C(=O)c1cccc(F)c1F)[O]C(=O)c1cccc(F)c1F, the growth inhibition was 73% (active).
O=C(O)CCC(=O)NNc1ccccc1 gave a growth inhibition of 8%.
